# Rab9 prom act: qHTS Assay for Rab9 Promoter Activators; Huh7 Rab9 promoter-luciferase reporter, luminescence, 24 h; Potency, µM (top dose mostly 9.22 µM), without a hit: at the highest dose activation, negative = inhibition, usual class: activators; 320,000 compounds, 2.8% hits; AID 485297, 2010; further: % of control where 0% means no effect; nearly all actives have a fitted effect of over 60% in size
#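 Cell-based reporter: Huh7 stable for Rab9 promoter-driven luciferase, plated in reduced-serum medium with 10% FBS at 1500 cells/well, compound-treated 24 h at 37 °C, luminescence read after 10 min reagent.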
# SMN2 splice enh: qHTS Assay for Enhancers of SMN2 Splice Variant Expression; 210,000 compounds, 2.8% hits; HEK293 SMN2-luciferase splicing reporter, luminescence, 30-36 h; Potency, µM (doses to about 46.1 µM), for the others: top-dose activity change, positive = activation, usual class: activators; AID 1458, 2008; further: % of control where 0% means no effect; nearly all actives have a fitted effect of over 55% in size
#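 qHTS luciferase splicing reporter: luminescence rises when SMN2 exon 7 is included in transfected HEK293 cells. Compound exposure lasted 30-36 h at 37C, with 4.5 mM final sodium butyrate as control, followed by a ONE-Glo read.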
# ELG1 genotoxic: qHTS screen for small molecules that induce genotoxicity in human embryonic kidney (HEK293T) cells expressing luciferase-tagged ELG1. HEK293T ELG1-luciferase reporter, luminescence, 16 h. Potency, µM (titrated, usually from 46 µM), for inactives: top-dose activity change, positive = activation, most hits filed as activators. 330,000 compounds, 1.3% hits; further: % of control where 0% means no effect; nearly all actives have a fitted effect of over 60% in size
#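 HEK293T cells expressing luciferase-tagged ELG1 were exposed to compound or DMSO vehicle for 16 hr at 37 °C and 5% CO2. Luciferase activity was then measured with ONE-Glo after 30 min at room temperature.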
# ELG1 DNA repair: qHTS screen for small molecules that inhibit ELG1-dependent DNA repair in human embryonic kidney (HEK293T) cells expressing luciferase-tagged ELG1. 330,000 compounds, 2.3% hits. HEK293T ELG1-luciferase reporter, luminescence, 16 h; DNA damage induced by 5-fluorouridine. Potency, µM (top dose mostly 46.1 µM), without a hit: top-dose activity change, negative = inhibition, actives largely listed as inhibitors. AID 504467, 2011; further: on the % scale 0 is the no-effect control and ±100 the full control effect; nearly all actives have a fitted effect of over 55% in size
#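 Step one: seed 2,000 cells per well. Step two: pin-transfer compound or DMSO alongside 5-fluorouridine. Step three: incubate 16 hr, 37 °C, 5% CO2. Step four: add ONE-Glo, wait 30 min, read luminescence.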
# NPC1 prom act: qHTS Assay for NPC1 Promoter Activators. Huh7 NPC1 promoter luciferase reporter, 24 h. Potency, µM (titrated, usually from 9.22 µM), for the others: at the top dose activation, usual class: activators. 320,000 compounds, 2.4% hits. AID 485313, 2010; further: % of control where 0% means no effect; nearly all actives have a fitted effect of over 60% in size
#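 Luminescence read-out of NPC1 promoter-driven luciferase in stably transfected Huh7 cells; compounds delivered in DMSO and left 24 h at 37C, 5% CO2, qHTS titration format.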
# FLuc modulator: qHTS profiling assay for firefly luciferase inhibitor/activator using purifed enzyme and Km concentrations of substrates (counterscreen for miR-21 project) | Potency, µM (doses to about 57.5 µM), for the others: at the top dose activity change, negative = inhibition, hits mostly inhibitors | 360,000 compounds, 6.9% hits | Luciferin 4-monooxygenase (Photinus pyralis), P08659 | AID 588342, 2011 | purified FLuc, Km substrates, luminescence inhibition;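 further: plate controls were vehicle for no effect and reference inhibitor for full effect; nearly all actives have a fitted effect of over 55% in size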
# Target sequence (P08659 whole entry, looked up): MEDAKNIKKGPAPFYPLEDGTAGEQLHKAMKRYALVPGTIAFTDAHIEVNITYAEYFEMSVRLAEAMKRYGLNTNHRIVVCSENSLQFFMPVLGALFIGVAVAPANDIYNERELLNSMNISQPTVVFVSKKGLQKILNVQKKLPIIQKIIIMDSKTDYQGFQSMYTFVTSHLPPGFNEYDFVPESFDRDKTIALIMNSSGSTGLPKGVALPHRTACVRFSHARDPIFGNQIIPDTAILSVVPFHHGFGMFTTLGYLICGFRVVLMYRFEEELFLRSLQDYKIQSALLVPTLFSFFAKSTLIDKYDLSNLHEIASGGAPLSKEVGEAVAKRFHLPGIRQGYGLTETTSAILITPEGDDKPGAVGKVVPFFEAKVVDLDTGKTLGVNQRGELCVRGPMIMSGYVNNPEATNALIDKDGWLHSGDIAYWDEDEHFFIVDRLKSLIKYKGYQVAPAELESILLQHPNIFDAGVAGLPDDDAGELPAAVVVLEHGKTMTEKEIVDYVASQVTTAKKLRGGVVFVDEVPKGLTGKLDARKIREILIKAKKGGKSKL
#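 Purified P. pyralis luciferase (10nM final) with 10uM D-luciferin and 10uM ATP (Km levels) in 50mM Tris acetate pH 7.5, 10mM Mg acetate, 0.01% Tween-20, 0.05% BSA; qHTS 6-point titration, ~60 µM downward; luminescence read.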
# Active calls of the source: *; ? = inconclusive; / = no result given; [ ] = remark or other dose. Hits are enriched below; roughly 9.2% of the tested compounds scored in any of these assays. The call rests on the fitted dose curve; in most records, active means well fitted curve in the direction sought with a large enough effect; inconclusive means small, poorly fitted or top-dose-only effect, or another doubt; inactive means no such curve, though single readings can be large; an effect the other way counts as inactive or inconclusive. Potency means the concentration at half of the fitted maximal effect.
SMILES,Rab9 prom act,SMN2 splice enh,ELG1 genotoxic,ELG1 DNA repair,NPC1 prom act,FLuc modulator
CCOc1ccccc1OCCC(=O)OCC(=O)Nc1c(C)cc(C)cc1C,-5%,/,0%,6%,-5%,1%
O/N=C/c1ccccc1OCc1ccc(Cl)cc1,?,-6%,15%,?,?,17µM*
CC(C)=CC1C=C(C)C(C)C2C(=O)NNC(=O)C12 (stereo unspecified),-2%,4%,0%,?,0%,4%
O=C(Oc1ccc2ccccc2c1)c1ccccc1,-2%,-12%,?,?,0%,2.4µM*
COc1ccc(/C=C/c2nc(N)nc(-c3ccccc3O)n2)cc1,0%,-15%[1.84 µM],0%,-9%,-1%,?
NC(=S)NCCC[C@H](N)C(=O)O,0%[46.1 µM],-2%,/,/,10%[46.1 µM],/
Nc1nc(N)c(N=O)c(OCC2CCCCC2)n1,-15%[46.1 µM],/,18µM*,?,0%[46.1 µM],?
CC(C)OC(=O)/C(=C\c1ccc2c(c1)c1ccccc1n2C)NC(=O)c1ccccc1,3%,-7%,-7%,?,-6%,0%
CCOc1ccc(NC(=O)c2ccccc2OC)cc1,?,?,?,?,?,12µM*
Nc1ccc(N2CCN(c3ccc(F)cc3)CC2)cc1,1%,-18%,-6%,6.5µM*,14%,1%
COc1ccc(NC(=O)CN(C)CC(=O)Nc2sc3c(c2C(N)=O)CCC3)cc1,2%,/,0%,21µM*,-8%,3%
Cc1cc(NC(=O)c2cccnc2)ccc1Br,?,/,12%,?,?,?
O=S(=O)(c1cccc(-c2nnc(SCc3nc4ccccc4s3)o2)c1)N1CCOCC1,?,0%,6%,?,?,19µM*
Cc1ccc(NC(=O)Cn2c(=O)n(CCc3ccccc3)c(=O)c3sc4ccccc4c32)cc1C,/,16%,/,/,/,0%
CC(C)(C)c1ccc(/C=N/OCC(=O)NCc2ccccc2)cc1,-9%,-14%,-1%,?,0%,17µM*
Cc1ccc(N/C=C2/Sc3ccccc3NC2=O)cc1,3.2µM*,?,?,?,?,1.9µM*
O=C(NCC1CCCO1)c1ccc(CNS(=O)(=O)c2cccc(Cl)c2)cc1 (stereo unspecified),-1%,-10%,0%,7%,2%,-4%
Nc1c(C(=O)N/N=C/c2cccnc2)oc2nc(-c3ccccc3)cc(-c3ccco3)c12,-6%,/,2%,7.3µM*,-4%,-1%
CCc1ccc(-n2nc(CO)c(C(=O)NCc3cccs3)n2)cc1,/,-25%,/,/,/,-15%
O=C1C2CC=CCC2C(=O)N1Cc1nnc(-c2ccccc2Br)o1 (stereo unspecified),2%,/,8%,?,0%,?
CC(=O)Nc1ccc(SCC(=O)Nc2ccccc2-c2ccccc2)cc1,-2%,-29%,0%,-19%,4%,-2%
Cn1c(-c2ccccc2)n[nH]c1=S,1%,/,-1%,-1%,-1%,-1%
Cc1nc(NCCc2cnc[nH]2)c2oc3ccccc3c2n1,?,4%,5%,5%,0%,1%
O=C(/C=C/c1ccc(N2CCCCC2)c([N+](=O)[O-])c1)c1ccc(O)cc1,?,-8%,21µM*,?,?,4.8µM*
CCOc1ccc(-c2nc(CSCC(=O)NCc3ccco3)c(C)o2)cc1,-7%,-65%,15%,7.3µM*,-4%,12µM*
SMILES,Rab9 prom act,SMN2 splice enh,ELG1 genotoxic,ELG1 DNA repair,NPC1 prom act,FLuc modulator
COc1ccc(C)cc1-n1nc2ccccc2n1,-1%,1%,2%,6%,-5%,-5%
O=C(c1csnn1)N1CCC2(CC1)CN(c1cccc(-c3ccccc3)c1)C2,/,-29%,/,/,/,/
Cc1ccc(Nc2n[nH]c(C)c2[N+](=O)[O-])cc1,3.5µM*,18µM*,19%,?,2.8µM*,19µM*
FC(F)(F)c1nnc(Nc2ccc(Cl)cc2)s1,-3%,/,-7%,10µM*,4%,-17%
O=S(=O)(Nc1ccc(O)c2ccccc12)c1ccc(Br)cc1,0%,/,-27%,23µM*,-5%,-9%
CCCC(=O)Nc1nnc(C2CCCO2)s1 (stereo unspecified),-2%,/,-1%,2%,-1%,-3%
C/C(=N\NC(=O)c1ccc(N/N=C(\C)c2ccncc2)cc1)c1ccncc1,2%,4%,-13%,23µM*,-28%,?
CCc1nc2cccnc2n1-c1ccc(CC(=O)Nc2ccc(C)cc2)cc1,/,/,/,/,/,-2%
Cc1ccc(C(=O)Nc2cnc3ccccn3c2=O)cc1,1.6µM*,11µM*,4.6µM*,?,2.2µM*,17µM*
O=C(Nc1c(C(=O)Nc2cccc(F)c2)oc2ccccc12)c1ccc2c(c1)OCO2,21%,2%,?,17%,3%,8.5µM*
NC(=O)C[C@@H](N)c1nn[nH]n1,/,-7%[9.22 µM],/,/,/,/
Cn1c(NC(=O)CCC2CCCCC2)cc(=O)n(C)c1=O,1.4µM*,11µM*,3.3µM*,?,4µM*,5.4µM*
Cc1cccc(/C=C/C(=O)c2ccc(N3CCOCC3)cc2)c1,0%,-29%,9%,-10%,-3%,21µM*
O=C(c1ccc2ccccc2n1)N1CCN(Cc2c(F)cccc2Cl)CC1,-4%,/,-8%,-10%,0%,-1%
Cn1nc(C(F)(F)F)c2cc(C(=O)Nc3ccc(C(F)(F)F)cc3)sc21,-5%,/,-19%,?,-4%,-1%
CC(C)Oc1ccc(C(=O)Nc2ccc(NC(=O)c3ccco3)c(Cl)c2)cc1,?,-10%,2%,-1%,?,0.54µM*
CC1CCc2c(sc(NC(=O)c3cc4nc(-c5ccc(Cl)cc5)cc(C(F)(F)F)n4n3)c2C#N)C1 (stereo unspecified),/,5%,/,/,/,2%
COc1ccc(-c2cc(C(=O)N3CCCCC3)c3ccccc3n2)cc1OC,-1%,/,-7%,?,-4%,?

# Compound activity: PubChem BioAssay, National Center for Advancing Translational Sciences (NCATS)
